In ChEMBL document CHEMBL3988442, “University of Dundee, Small-Polar-MMV Screening Library” (2021):
Screen size: about 48,000 compounds; about 13,000 (27%) showed an effect of 50% or more. The list shows a part of the results.

The compounds below were run on Wolbachia pipientis (assay: Anti-Wolbachia Cell-Based Screen). Details: 5 µM.
Type: functional
Design: scale not given: in the data most compounds retested in dose-response had high values

Compound	Percent Effect
COc1ccccc1CN(Cc1nc(Cc2ccccc2)no1)C1CC1	122.2%
Cn1ccnc1C(O)(CCNCc1ccc(Cl)o1)C(F)(F)F (stereo not given)	-7.652%
Cc1ccc(C2CN(Cc3cnc(-c4ccccn4)s3)CCO2)o1 (stereo not given)	1.384%
CCn1c(C)nnc1CN(C)C1CCN(CC2CCC2)C1 (stereo not given)	111.4%
O=C1C(N2CCOC3(CCCC3)C2)CCN1C1CC1 (stereo not given)	15.83%
COc1ccc(CN(C)Cc2cccc(C#N)c2)c(OC)c1	0.7087%
C[C@@H]1CN(C(=O)CCCN2CCCC2)CC[C@@]1(O)C1CCOCC1	-4.515%
CCN1CCOCC12CCN(C(=O)c1ccsc1)CC2.O=C(O)C(F)(F)F	-8.879%
CCc1c(C)nn(CC(=O)NC(C(=O)O)c2c(C)n[nH]c2C)c1C (stereo not given)	1.191%
COc1ccc(-c2noc([C@@H]3C[C@@H](O)CN3C3CCN(C)CC3)n2)cc1	-10.46%
CCOc1cccc(COC(=O)c2ccc(F)cn2)n1	-9.322%
CCC(C)(C)C(=O)NCCCOC1CCOC1 (stereo not given)	-11.1%
COC(=O)C(C)(C)NC(=O)c1cc(COc2ccccc2OC)[nH]n1	-6.385%
CN(Cc1cc(Br)cn1C)C(=O)c1ccon1	-0.2013%
COCCN(C)C[C@@H]1CN(C(=O)c2ccc(C)cc2)C[C@@H]1CO	166.3%
O=C(O)C(F)(F)F.c1csc(CN2C[C@H](OCC3CC3)[C@H]3COC[C@H]32)n1	114.6%
COCC(=O)N1CCC2(CC1)CC(c1cnn(C)c1)C(=O)N2 (stereo not given)	4.267%
CC(C)OCCCN(Cc1cnn(C)c1)Cc1ccccn1.O=C(O)CC(O)(CC(=O)O)C(=O)O	84.46%
CNC(=O)CN(C)Cc1ccc(F)cc1Cl	-1.762%
CN(C)c1ccc2c(c1)CN(C(=O)c1ccnnc1)C2c1cnco1 (stereo not given)	-12.4%
Cc1cnn(CC2CN(CC(=O)Nc3nnc(C)s3)CCO2)c1 (stereo not given)	-4.997%
CN(C)c1cc(NCc2cnc3n2CCN(CC2CC2)CC3)ncn1.O=C(O)C(F)(F)F	3.56%
CCc1ccc(O)c(C(=O)NC2CCN(S(=O)(=O)CC)CC2)c1	-4.06%
CCOc1cc(C(=O)O)cc(-c2ccccc2)c1OC	-26.33%
COCCN1C(=O)CO[C@@H]2CN(S(=O)(=O)c3ccccc3)C[C@H]21	3.273%

Compound	Percent Effect
Cc1ccc2cc(C(=O)N3CCCN(C)CC3)ccc2n1	16.24%
O=C(NCc1ccccc1OCC1CC1)C1CCOC1 (stereo not given)	-26.71%
CCOCCn1c(=O)n(CCC=C(C)C)c2cc(C(=O)O)cnc21	-10.97%
Cc1n[nH]cc1CNC1(Cc2ccc(Br)cc2)CCCCC1	13.31%
CC(C)C(=O)N1CCOC[C@H](Oc2ccc(C(F)(F)F)cc2)C1	-12.72%
Cc1ccsc1CN1CCn2c(COc3cccnc3)cnc2C1C.O=C(O)C(F)(F)F.O=C(O)C(F)(F)F (stereo not given)	105.4%
CS(=O)(=O)NCCC(=O)NC1CCc2nccn2C1 (stereo not given)	-6.555%
Cc1cscc1C(=O)Nc1cc(CSCCO)ccn1	-31.68%
CCc1nc(C2CCCN(c3ncccn3)C2)no1 (stereo not given)	22.68%
CCN(CC)S(=O)(=O)c1ccc2c(c1)N(Cc1cccnc1)C(=O)CS2	103.1%
O=C(CN1CCN(CC2CCOc3ccccc3C2)CC1)N1CCCC1 (stereo not given)	1.365%
CS(=O)(=O)N1CCC2(CC1)CC(NCC1CC1)c1ccccc12.O=C(O)C(F)(F)F (stereo not given)	107.6%
Cc1ccoc1CNC(C)c1nnc2n1CCCC2 (stereo not given)	-17.53%
Cc1cnn(C2CCCN(C(=O)c3cccc(Cn4ccnc4)c3)C2)c1 (stereo not given)	6.448%
O=C(NC[C@H]1CCCO1)c1ccc(S(=O)(=O)N2C[C@@H]3C[C@H]2CN3)cc1	-5.829%
O=C(CCc1cccc(F)c1F)N1CCN(Cc2ccco2)CC1	9.986%
O=C(N1CCOCC1)[C@@]12CCO[C@@H]1CCN(Cc1cccc(F)c1)C2.O=C(O)C(F)(F)F	102.7%
O=C(C1SCCc2ccccc21)N1CCC(O)CC1 (stereo not given)	-12.36%
CCS(=O)(=O)N1CCC(c2nc3ccc(-c4ccccc4)cn3n2)CC1	-9.682%
CN1CCC(N[C@@H]2CO[C@H](CNC(=O)C3CCCC3)[C@H]2O)CC1	-10.26%
O=C1CN(c2ccc(CNC(=O)NCc3ccoc3)cc2)CCN1	94.29%
O=C(NCCNc1ncccn1)C1CCN(CC(F)(F)F)CC1	1.799%
CC(C)OC(=O)NCc1ccc(NCc2cnn(C(C)(C)C)c2)cc1	104.7%
COCCOc1ncccc1C(=O)N1CCCC(n2ccnc2C)C1 (stereo not given)	113.9%
COc1cc(C#N)ccc1OCCN1CCC(n2ccnc2)CC1	7.917%
